Screening results as filed in PubChem BioAssay.
Shown are actives, neighbours in structure and some others; about 22% of the full set was active somewhere.
LmPK inhibitor – inhibitors of Leishmania mexicana pyruvate kinase | Q27686 | purified LmPK, Kinase-Glo ATP luminescence, 1 h | Potency, µM (series often up to 57.5 µM), for the others: top-dose activity change, negative = inhibition, hits mostly inhibitors | hit rate 0.37% among 290,000 | AID 1721; also: potency is read from the fitted curve at half-maximal effect; % is scaled to controls: 0 for no effect and ±100 for the full control effect
Target sequence (Q27686 whole entry, looked up): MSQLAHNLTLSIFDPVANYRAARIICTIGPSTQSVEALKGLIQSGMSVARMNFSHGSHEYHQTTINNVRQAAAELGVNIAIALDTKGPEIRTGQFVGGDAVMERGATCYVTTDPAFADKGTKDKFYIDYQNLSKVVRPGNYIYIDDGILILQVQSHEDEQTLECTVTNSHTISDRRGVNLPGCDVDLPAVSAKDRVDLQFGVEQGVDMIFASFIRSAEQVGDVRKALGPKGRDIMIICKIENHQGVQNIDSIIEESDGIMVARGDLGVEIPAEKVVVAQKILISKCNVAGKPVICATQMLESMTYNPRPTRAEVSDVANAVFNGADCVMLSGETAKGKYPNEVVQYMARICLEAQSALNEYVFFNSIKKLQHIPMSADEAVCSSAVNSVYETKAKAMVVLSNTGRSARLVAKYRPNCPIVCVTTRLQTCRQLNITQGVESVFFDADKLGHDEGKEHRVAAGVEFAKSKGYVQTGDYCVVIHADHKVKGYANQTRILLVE
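In 50 mM imidazole pH 7.2 with 7 mM MgCl2, LmPK (0.1 nM) turned over PEP (0.5 mM) and ADP (0.1 mM) for 1 h at room temperature. Luciferase read-out of ATP.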
Pf growth 96h – inhibits malaria parasite growth, 96 h; P. falciparum luciferase reporter growth, 96 h; Potency, µM (doses to about 28.7 µM), for the others: at the top dose activity change, negative = inhibition, actives largely listed as inhibitors; hit rate 6.9% among 320,000; AID 504834; also: potency is read from the fitted curve at half-maximal effect; % is scaled to controls: 0 for no effect and ±100 for the full control effect
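Two parasite generations (96 h, 37 C, 5% CO2) of compound exposure in infected erythrocytes (0.05% parasitemia, 2% hematocrit). Luciferase-reporter P. falciparum; decreased luminescence indicates inhibited growth, aimed at apicoplast-acting delayed death.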
Pf growth 48h – P. falciparum growth inhibition at 48 hours (one generation) | P. falciparum luciferase growth in erythrocytes, 48 h | Potency, µM (highest dose often 28.7 µM), for inactives: at the highest dose activity change, negative = inhibition, usual class: inhibitors | hit rate 5.9% among 310,000 | AID 504832; also: potency is read from the fitted curve at half-maximal effect; % is scaled to controls: 0 for no effect and ±100 for the full control effect
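Cell-based growth assay: transgenic P. falciparum expressing firefly luciferase, cultured in red cells within RPMI 1640 containing 0.5% w/v Albumax, 24 mM bicarbonate and gentamycin. A drop in luciferase activity indicates inhibition.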
Cycloheximide cs – affects cycloheximide protein synthesis inhibition readout, counter-screen; cell reporter, cycloheximide protein synthesis inhibition counterscreen; max response, %; hit rate 12% among 300,000; AID 2314; in the data active = max response mostly above about 13%, no sharp cut-off; inactive = mostly below about 14%; also: read at 38.3 µM for the half of the compounds with a filed dose; 0% is about no effect
Shiga toxin inh – Shiga toxin inhibition | Vero cells, Shiga toxin protein synthesis inhibition reporter | hit rate 9.2% among 290,000 | inhibition, % at 38.7 µM | AID 2315; in the data active = inhibition mostly above about 28%, no sharp cut-off; inactive = mostly below about 43%; also: 0% is about no effect
* = called active by the depositor; ? = inconclusive; . = not tested or not shown; [ ] = dose if it differs, or a comment. Unless noted, calls follow the shape of the dose curve; as a rule, active = well fitted inhibition curve with a large enough effect; inconclusive = small, poorly fitted or top-dose-only effect, or another doubt; inactive = no such curve, though single readings can be large or run the other way.

SMILES | LmPK inhibitor | Pf growth 96h | Pf growth 48h | Cycloheximide cs | Shiga toxin inh
CC(C)=CCN1CCN(Cc2c[nH]c3ccccc23)CC1CCO (stereo not drawn) | 1% | 2.9µM* | 0% | 1 | -7
Cc1nc2ccc(NC(=S)NC3CC3)cc2nc1C | 6% | 58% | 44% | 19* | 8
CC(=O)Nc1ccc(NC(=O)CSc2nnc(NC(=O)c3cccc(F)c3)s2)cc1 | -7% | 53% | 50% | 10 | 12
CCC(NC(=O)CCc1c(C)c2cc3c(-c4ccccc4)coc3cc2oc1=O)C(=O)O (stereo not drawn) | 7% | 3% | 11% | -5 | -4
COc1ccc(OC)c(NC(=O)c2ccc(NS(=O)(=O)c3c(C)noc3C)cc2)c1 | 0% | ? | -17% | -4 | -8
Cc1ccc(F)c(N=Cc2c(O)c3ccccc3oc2=O)c1 | 6% | 41% | 17% | 1 | .
O=C(Nc1ccc(F)cc1)c1ccc(CSc2ccccc2)o1 | 1% | ? | 0% | 21* | 5
CCc1ccc(/C=N/NC(=O)c2cc(C3CC3)nc3ccccc23)s1 | -1% | ? | . | -3 | 2
CCC1CCCCN1CC(=O)Nc1cc(C)nn1-c1nc(C)cc(C)n1 (stereo not drawn) | 3% | 0% | 5.2µM* | -2 | -8
CCOc1ccc(S(=O)(=O)N2CCC(C(=O)NC3CC3)CC2)cc1Cl | 6% | -4% | ? | -6 | 4
CCCc1nn2c(=O)cc(CSCC(=O)Nc3nnc(C(C)C)s3)nc2s1 | -9% | 12µM* | -14% | 0 | -9
COc1ccccc1N1CCN(C(=O)C2CCCN(c3ncnc4c3nc3n4CCCCC3)C2)CC1 (stereo not drawn) | 5% | -20% | 9.3µM* | 6 | 27
COc1ccc(-c2ccc3c(c2)S(=O)(=O)c2cccc(C(=O)NC[C@@H]4CCCO4)c2C3=O)cc1OC | . | ? | 13µM* | . | .
CC(=O)Nc1cccc(-c2nc3ccc(NC(C)=O)cc3[nH]2)c1 | -21% | ? | -6% | -2 | -14
CCC(=O)c1ccc(OCC(O)Cn2nnc3ccccc32)cc1 (stereo not drawn) | 4% | 25% | 115% | 45* | 65*
COc1ccc(C(=O)NNC(=O)CSc2nnc(-c3cccnc3)n2C)cc1 | 2% | -2% | 12% | -2 | 10
CCCCN1CC(=O)N2[C@H](c3ccc(OC)cc3)[C@@H]3C(=O)N(CC)C(=O)[C@@H]3[C@]2(C)C1=O | -6% | 5% | -1% | 0 | 7
CCCC(=O)Nc1ccc(Cl)c(NC(=S)NC(=O)c2ccco2)c1 | 3% | 35% | 17% | 1 | -70
Cc1cccc(NC(=O)c2ccc(S(=O)(=O)N(C)C)cc2)c1 | 5% | 7% | 30% | 16* | 41
Cn1nc(C(F)(F)F)c(C(=O)Nc2ccc(F)cc2F)c1Sc1ccc(Cl)cc1 | 5% | 12µM* | ? | 0 | -3
Cc1ccc(C)c(NC(=O)C2C3CCCC2C3c2ccccc2)c1 (stereo not drawn) | 11% | 12µM* | -6% | -2 | -3
O=C(CSc1ncccn1)NCc1cccs1 | 0% | 53% | -13% | 16 | 42
O=C(/C=C/c1ccccc1)Nc1ccc2c(c1)OCCO2 | -25% | ? | 73% | 25* | 30
CC(C)CN(CC(C)C)C(=O)Nc1ccccc1F | 3% | -2% | 1%[5.75 µM] | -2 | 13
CC(=O)c1cc(O)c2ccccc2c1O | -11% | ? | ? | 31* | 66*
Cc1ccc2nc(SCC(=O)OCc3ccccc3)nc(=O)n2c1 | . | 5% | 3% | . | .
COc1cc(NCc2ccccc2O)c2ncccc2c1 | 0% | ? | ? | 20* | 28
CCOC(=O)CN1C(=O)S/C(=C/C=C/c2ccc(N(C)C)cc2)C1=O | -9% | -14% | 105% | 30* | 15
